Test results published in PubChem BioAssay (NCATS).
Inconclusive results are not listed. Activity calls are given as the source filed them. Unless noted, calls follow the shape of the dose curve; as a rule, active = well fitted curve in the direction sought with a large enough effect; inconclusive = small, poorly fitted or top-dose-only effect, or another doubt; inactive = no such curve, though single readings can be large; an effect the other way counts as inactive or inconclusive.

Experiments:
[1] = NFAT Signaling Pathway (AID 444; active = well fitted curve in either direction with a large enough effect, not every such curve was filed as active;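 also: carbachol stimulus at about its EC50 of 1 µM final; % is scaled to controls: 0 for no effect and ±100 for the full control effect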); conditions: Jurkat NFAT-bla M1, carbachol, beta-lactamase ratio, 5 h; at 38 µM (top of the series)
Method in brief: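 Read-out: CCF4 FRET ratio (460 nm/530 nm) after 1 h RT dye loading, used for %activity and AC50 from titration series. Cells: Jurkat NFAT-β-lactamase/M1 line, treated with compound plus 1 uM carbachol for 5 h, 37 °C.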

[2] = target: Glucocorticoid receptor (Homo sapiens) (UniProt P04150); test: GR-GFP Redistribution (AID 450;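 active = compounds whose dose series gives a full or clear partial fitted curve of increased nuclear translocation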; also: potency is read from the fitted curve at half-maximal effect); conditions: U2OS GR-GFP nuclear translocation, laser cytometry, 2 h
Glucocorticoid receptor (Homo sapiens), sequence (P04150 whole entry, looked up, the tested form may be a part): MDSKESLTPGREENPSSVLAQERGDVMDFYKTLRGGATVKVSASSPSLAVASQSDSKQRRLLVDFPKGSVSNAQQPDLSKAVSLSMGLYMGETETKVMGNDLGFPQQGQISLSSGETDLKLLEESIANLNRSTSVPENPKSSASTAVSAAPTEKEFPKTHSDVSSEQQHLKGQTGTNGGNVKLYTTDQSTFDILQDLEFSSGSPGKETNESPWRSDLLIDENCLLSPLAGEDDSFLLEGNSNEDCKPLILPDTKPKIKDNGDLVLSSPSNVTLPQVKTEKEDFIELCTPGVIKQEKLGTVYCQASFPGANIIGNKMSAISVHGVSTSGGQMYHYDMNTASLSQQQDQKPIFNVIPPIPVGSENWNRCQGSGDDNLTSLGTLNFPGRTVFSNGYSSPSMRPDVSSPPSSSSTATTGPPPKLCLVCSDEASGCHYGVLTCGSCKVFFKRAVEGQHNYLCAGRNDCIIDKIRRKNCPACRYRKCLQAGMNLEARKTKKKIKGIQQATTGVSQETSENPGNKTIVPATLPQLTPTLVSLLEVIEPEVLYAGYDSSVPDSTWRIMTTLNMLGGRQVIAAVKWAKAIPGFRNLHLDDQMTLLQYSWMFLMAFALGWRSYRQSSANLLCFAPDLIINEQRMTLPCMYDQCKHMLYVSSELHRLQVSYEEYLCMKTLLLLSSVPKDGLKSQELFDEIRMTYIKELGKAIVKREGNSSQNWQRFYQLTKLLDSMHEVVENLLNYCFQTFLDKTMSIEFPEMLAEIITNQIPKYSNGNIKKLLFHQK

[3] = target: Glucocorticoid receptor (Homo sapiens) (UniProt P04150); test: GR-EFC Redistribution (AID 451; calls by dose curve; also: potency is read from the fitted curve at half-maximal effect); conditions: CHO-K1 GR-EFC translocation, beta-gal luminescence, 2 h
Method in brief: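 Translocation of GR-ED fusion to nuclear EA restores b-gal, read by luminescence after 1 h room-temperature detection. Engineered CHO-K1 biosensor cells, 1,000/well, exposed 2 h at 37 C to titrations up to 46 uM final.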

[4] = target: Mitogen-activated protein kinase 10 (Mus musculus) (UniProt Q61831); test: JNK3 AlphaScreen Assay (AID 530; active = well fitted curve in either direction with a large enough effect, not every such curve was filed as active;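 also: kinase came from lysate of stimulated human HepG2 cells; potency is read from the fitted curve at half-maximal effect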)
Method in brief: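 Compound titrations were preincubated 15 minutes at room temperature with substrate, antibody and pre-activated JNK3-containing HepG2 lysate. Reactions were started with 10 uM ATP and stopped with EDTA-containing bead buffer for AlphaScreen detection.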

[5] = target: 3',5'-cyclic-AMP phosphodiesterase 4B (Homo sapiens) (UniProt Q07343); test: qHTS Assay for Inhibitors of PDE-IV (AID 607; active = well fitted activation curve with a large enough effect in the main read-out, with a control signal flat, not every such curve was filed as active; also: % of control where 0% means no effect)
Method in brief: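 Cell-based read-out of cAMP via a modified cyclic nucleotide-gated channel and membrane potential dye (535/590 nm) in HEK293 cells expressing PDE4 endogenously. Compounds tested up to 22.9 uM final; 100 uM RO 20-1724 reference.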

[6] = target: Guanine nucleotide-binding protein G(i) subunit alpha-1 (Homo sapiens) (UniProt P63096); test: qHTS Assay for Inhibitors of RGS12 GoLoco Motif Activity (Green Fluorophore) (AID 879);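 also: 0% = labeled peptide with Gαi1 and full inhibition = labeled peptide alone without protein; negative values mean loss of peptide binding seen as reduced polarization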
Guanine nucleotide-binding protein G(i) subunit alpha-1 (Homo sapiens), sequence (P63096 whole entry, looked up): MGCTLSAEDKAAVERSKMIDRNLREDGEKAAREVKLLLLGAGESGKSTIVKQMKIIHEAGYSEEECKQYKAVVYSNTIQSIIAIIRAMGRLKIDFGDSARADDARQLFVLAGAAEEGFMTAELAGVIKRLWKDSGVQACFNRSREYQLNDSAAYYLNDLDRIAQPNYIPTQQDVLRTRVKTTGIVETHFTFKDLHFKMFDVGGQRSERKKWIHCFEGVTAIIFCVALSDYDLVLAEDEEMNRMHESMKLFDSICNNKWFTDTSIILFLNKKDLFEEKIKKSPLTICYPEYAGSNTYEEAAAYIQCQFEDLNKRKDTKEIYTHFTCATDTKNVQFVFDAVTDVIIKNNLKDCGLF
Method in brief: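 Fluorescence polarization assay: 50 nM Gαi1 with 10 nM FITC-labeled RGS12 GoLoco peptide in 10 mM Tris pH 7.5, 150 mM NaCl, 0.1 mM GDP, 0.05% NP40, 10 min at room temperature with compound.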

[7] = target: Cytochrome P450 2C9 (Homo sapiens) (UniProt P11712); test: qHTS Assay for Inhibitors and Substrates of Cytochrome P450 2C9 (AID 883); also: % is scaled to controls: 0 for no effect and ±100 for the full control effect; nearly all actives have a fitted effect of over 60% in size
Cytochrome P450 2C9 (Homo sapiens), sequence (P11712 whole entry, looked up): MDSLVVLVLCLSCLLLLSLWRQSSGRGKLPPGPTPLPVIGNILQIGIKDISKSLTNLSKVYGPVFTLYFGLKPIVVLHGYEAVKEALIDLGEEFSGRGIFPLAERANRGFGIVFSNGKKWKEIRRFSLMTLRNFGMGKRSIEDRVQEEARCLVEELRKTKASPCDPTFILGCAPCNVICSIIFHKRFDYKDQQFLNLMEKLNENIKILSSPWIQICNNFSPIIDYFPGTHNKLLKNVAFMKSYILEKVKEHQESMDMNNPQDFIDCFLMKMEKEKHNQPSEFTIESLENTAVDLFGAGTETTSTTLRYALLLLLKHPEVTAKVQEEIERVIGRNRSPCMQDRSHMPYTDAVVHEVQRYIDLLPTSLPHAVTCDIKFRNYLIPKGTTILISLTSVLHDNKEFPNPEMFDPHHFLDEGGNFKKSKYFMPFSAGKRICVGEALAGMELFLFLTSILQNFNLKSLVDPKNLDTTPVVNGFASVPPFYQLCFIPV
Method in brief: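 Turnover of Luciferin-H (100uM, KM) by 10nM human CYP2C9 was measured over 60 min at 37C with NADPH regeneration; inhibitors and some substrates reduce luminescence. Data normalized to sulphaphenazole 57uM.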

[8] = target: Cytochrome P450 3A4 (Homo sapiens) (UniProt P08684); test: qHTS Assay for Activators of Cytochrome P450 3A4 (AID 885); also: nearly all actives have a fitted effect of over 65% in size
Cytochrome P450 3A4 (Homo sapiens), sequence (P08684 whole entry, looked up): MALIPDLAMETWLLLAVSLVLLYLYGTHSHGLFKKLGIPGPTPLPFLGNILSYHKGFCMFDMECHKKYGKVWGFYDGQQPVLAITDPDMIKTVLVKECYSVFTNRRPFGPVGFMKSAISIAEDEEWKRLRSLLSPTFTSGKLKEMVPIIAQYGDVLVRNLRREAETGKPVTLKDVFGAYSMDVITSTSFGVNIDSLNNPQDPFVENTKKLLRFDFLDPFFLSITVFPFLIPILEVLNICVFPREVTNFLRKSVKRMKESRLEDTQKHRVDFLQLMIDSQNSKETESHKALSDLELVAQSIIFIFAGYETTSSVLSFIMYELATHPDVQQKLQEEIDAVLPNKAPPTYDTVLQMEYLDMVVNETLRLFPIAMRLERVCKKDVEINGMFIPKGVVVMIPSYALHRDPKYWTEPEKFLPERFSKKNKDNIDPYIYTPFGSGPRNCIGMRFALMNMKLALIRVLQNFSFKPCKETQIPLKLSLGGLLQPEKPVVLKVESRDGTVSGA
Method in brief: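 Signal was normalized against complete inhibition by 57 uM ketoconazole. The reaction used 20nM CYP3A4 with 25uM Luciferin-PPXE, 10-min compound preincubation and a 60-min NADPH-supported step at RT.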

[9] = target: Cytochrome P450 2D6 (Homo sapiens) (UniProt P10635); test: qHTS Assay for Inhibitors and Substrates of Cytochrome P450 2D6 (AID 891);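 also: luciferin methyl ether substrate demethylated by CYP2D6 with NADPH regeneration; % is scaled to controls: 0 for no effect and ±100 for the full control effect; nearly all actives have a fitted effect of over 60% in size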
Cytochrome P450 2D6 (Homo sapiens), sequence (P10635 whole entry, looked up): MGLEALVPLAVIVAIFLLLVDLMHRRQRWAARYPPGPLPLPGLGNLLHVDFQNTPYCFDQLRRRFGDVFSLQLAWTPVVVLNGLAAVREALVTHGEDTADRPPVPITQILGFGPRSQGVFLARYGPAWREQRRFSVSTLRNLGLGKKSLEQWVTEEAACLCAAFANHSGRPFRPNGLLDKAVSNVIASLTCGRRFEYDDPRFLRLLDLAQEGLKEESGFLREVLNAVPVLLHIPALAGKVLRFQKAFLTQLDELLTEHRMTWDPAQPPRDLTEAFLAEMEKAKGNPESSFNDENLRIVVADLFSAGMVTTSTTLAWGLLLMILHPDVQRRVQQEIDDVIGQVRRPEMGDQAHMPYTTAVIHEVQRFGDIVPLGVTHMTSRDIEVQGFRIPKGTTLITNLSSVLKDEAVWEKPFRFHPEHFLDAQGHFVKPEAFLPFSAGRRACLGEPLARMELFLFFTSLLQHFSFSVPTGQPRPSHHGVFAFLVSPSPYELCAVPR
Method in brief: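 Human CYP2D6 (5 nM) with 30 uM Luciferin-ME EGE (at Km) in 100 mM KPO4, compound preincubated 10 min, then NADPH regeneration system for 60 min at room temperature. Luciferin read by luminescence; normalized to 1.43 uM quinidine.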

[10] = qHTS Assay for Identification of Small Molecule Agonists for Thrombopoietin (TPO) Signaling Pathway (AID 917); also: % is scaled to controls: 0 for no effect and ±100 for the full control effect
Method in brief: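 Murine Ba/F3 cells stably expressing human TPO receptor and a Glycoprotein IIb promoter–luciferase reporter were IL-3-starved overnight, then treated with compounds plus TPO (26 pM final, its EC50) for 24 hrs at 37 C; luminescence was read.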

[11] = target: Muscarinic acetylcholine receptor M1 (Rattus norvegicus) (UniProt P08482); test: qHTS Assay for Antagonists of Acetylcholine Muscarinic M1 Receptor: Kinetic Measurement of Intracellular Calcium Response (AID 943);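 also: Fluo-4 calcium signal as peak divided by basal fluorescence over 4 min; nearly all actives have a fitted effect of over 75% in size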
Muscarinic acetylcholine receptor M1 (Rattus norvegicus), sequence (P08482 whole entry, looked up): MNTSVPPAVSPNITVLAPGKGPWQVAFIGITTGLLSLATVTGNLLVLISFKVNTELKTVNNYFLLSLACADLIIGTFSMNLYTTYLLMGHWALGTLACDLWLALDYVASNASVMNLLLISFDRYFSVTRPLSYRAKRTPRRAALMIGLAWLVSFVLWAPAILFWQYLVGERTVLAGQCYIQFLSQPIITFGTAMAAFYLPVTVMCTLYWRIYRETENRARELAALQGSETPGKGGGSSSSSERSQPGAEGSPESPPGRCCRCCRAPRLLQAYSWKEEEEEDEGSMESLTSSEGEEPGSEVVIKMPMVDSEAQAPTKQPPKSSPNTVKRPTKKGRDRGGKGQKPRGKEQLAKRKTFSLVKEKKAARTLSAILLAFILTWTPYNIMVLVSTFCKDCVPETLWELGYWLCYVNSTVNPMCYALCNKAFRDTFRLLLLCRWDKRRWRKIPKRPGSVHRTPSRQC
Method in brief: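 Rat M1-CHO cells, 2000/well, overnight → Fluo-4 no-wash dye with probenecid, 1 h 37C → compound 10 min, room temp → basal read 6 s → carbachol EC80 (100 nM) → 4 min kinetic read; peak/basal.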

[12] = target: Pyruvate kinase PKM (Homo sapiens) (UniProt P14618); test: qHTS Assay for Activators of Human Muscle Pyruvate Kinase (AID 954; active = well fitted curve in the direction sought with a large enough effect, not every such curve was filed as active;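 also: 0% = uninhibited enzyme and -100% = no enzyme or full thiadiazolimine inhibition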)
Pyruvate kinase PKM (Homo sapiens), sequence (P14618 whole entry, looked up): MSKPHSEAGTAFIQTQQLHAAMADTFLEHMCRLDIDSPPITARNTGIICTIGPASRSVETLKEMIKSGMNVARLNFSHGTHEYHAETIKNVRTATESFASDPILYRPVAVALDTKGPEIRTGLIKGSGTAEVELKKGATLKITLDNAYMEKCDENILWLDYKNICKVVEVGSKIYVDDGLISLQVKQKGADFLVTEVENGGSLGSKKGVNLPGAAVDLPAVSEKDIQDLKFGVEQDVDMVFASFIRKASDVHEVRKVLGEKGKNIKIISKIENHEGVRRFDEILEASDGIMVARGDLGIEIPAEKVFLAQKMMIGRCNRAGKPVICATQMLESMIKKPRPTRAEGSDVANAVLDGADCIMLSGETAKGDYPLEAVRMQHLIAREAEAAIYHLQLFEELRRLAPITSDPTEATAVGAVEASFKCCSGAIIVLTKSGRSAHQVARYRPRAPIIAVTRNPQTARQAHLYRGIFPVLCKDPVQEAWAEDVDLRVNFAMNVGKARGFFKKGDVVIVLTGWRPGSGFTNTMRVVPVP
Method in brief: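 Human PKM2 activity is measured as ATP generation, detected by luciferase-coupled luminescence. The enzyme (0.1 nM) acts on 0.5 mM PEP and 0.1 mM ADP for 1 h at ambient temperature; data are normalized to uninhibited and full-inhibition wells.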

[13] = target: Pyruvate kinase PKM (Homo sapiens) (UniProt P14618); test: qHTS Assay for Inhibitors of Human Muscle Pyruvate Kinase (AID 958); conditions: purified human PKM enzyme activity
Method in brief: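 A coupled luminescent readout tracked ATP made from ADP by purified PKM2. Final conditions included 0.1 nM enzyme, PEP and ADP at 0.5 and 0.1 mM, pH 7.2 imidazole buffer with BSA, and a one-hour room-temperature reaction.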

[14] = target: Pyruvate kinase (Leishmania mexicana) (UniProt Q27686); test: qHTS Validation Assay for Activators of Leishmania Mexicana Pyruvate Kinase (AID 959)
Pyruvate kinase (Leishmania mexicana), sequence (Q27686 2-499 E452W): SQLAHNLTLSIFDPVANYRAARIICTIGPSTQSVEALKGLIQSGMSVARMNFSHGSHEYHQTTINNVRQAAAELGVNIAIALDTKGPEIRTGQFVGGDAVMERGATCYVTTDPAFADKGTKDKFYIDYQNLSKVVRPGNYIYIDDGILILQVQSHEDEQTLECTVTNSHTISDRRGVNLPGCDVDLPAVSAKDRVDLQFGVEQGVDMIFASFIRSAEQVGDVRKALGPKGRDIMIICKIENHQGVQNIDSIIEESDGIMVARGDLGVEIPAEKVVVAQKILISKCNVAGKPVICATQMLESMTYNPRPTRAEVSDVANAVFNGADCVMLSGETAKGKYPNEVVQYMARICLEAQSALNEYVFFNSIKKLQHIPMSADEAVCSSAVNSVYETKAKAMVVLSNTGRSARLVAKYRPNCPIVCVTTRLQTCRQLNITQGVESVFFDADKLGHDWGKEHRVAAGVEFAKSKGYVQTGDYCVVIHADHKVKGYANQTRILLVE
Method in brief: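 The enzyme is a highly purified E451W mutant of LmPYK used at 0.2 nM. It converts 0.5 mM PEP and 0.1 mM ADP over 1 h at room temperature; product ATP is quantified by luciferase luminescence relative to DMSO controls.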

[15] = target: Alpha-galactosidase A (Homo sapiens) (UniProt P06280); test: Counterscreen for Glucocerebrosidase Inhibitors: qHTS Assay for Human alpha-Galactosidase at pH 4.5 (AID 992); also: 0% is about no effect
Alpha-galactosidase A (Homo sapiens), sequence (P06280 whole entry, looked up): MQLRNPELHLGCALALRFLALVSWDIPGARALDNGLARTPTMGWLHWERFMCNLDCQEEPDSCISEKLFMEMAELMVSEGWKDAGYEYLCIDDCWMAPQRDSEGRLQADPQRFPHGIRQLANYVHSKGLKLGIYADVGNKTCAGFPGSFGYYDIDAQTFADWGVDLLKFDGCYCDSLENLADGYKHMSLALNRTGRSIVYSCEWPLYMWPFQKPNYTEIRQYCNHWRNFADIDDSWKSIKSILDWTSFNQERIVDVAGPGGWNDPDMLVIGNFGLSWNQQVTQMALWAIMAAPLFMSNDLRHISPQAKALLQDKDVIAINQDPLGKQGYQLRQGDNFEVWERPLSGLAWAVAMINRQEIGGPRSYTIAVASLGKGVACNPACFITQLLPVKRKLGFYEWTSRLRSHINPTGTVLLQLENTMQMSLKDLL
Method in brief: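 Quantitative HTS: compounds tested from 0.7 nM up to 77 uM against 2 nM enzyme with 80 uM 4-MU alpha-D-galactopyranoside. The 20 min room-temperature reaction is stopped with 1M NaOH/1M glycine, pH 10.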

[16] = target: alpha-glucosidase (Oryza sativa, rice) (UniProt Q653V4); test: Counterscreen for Glucocerebrosidase Inhibitors: qHTS Assay for Rice alpha-Glucosidase at pH 5.0 (AID 997);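 also: 0% = full activity with enzyme and -100% = basal without enzyme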
Method in brief: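 Rice alpha-glucosidase (4 nM final) with 400 uM 4-methylumbelliferyl-alpha-D-glucopyranoside in citrate buffer pH 5.0, 20 min at room temperature, stopped at pH 10; fluorescence 365/440 nm, compounds 0.7 nM–77 uM, AC50 from Hill fits.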

[17] = qHTS Assay for Lipid Storage Modulators (AID 1519; calls by dose curve; as to activity change, negative = inhibition: % is scaled to controls: 0 for no effect and ±100 for the full control effect); conditions: Drosophila S3 cells, BODIPY lipid droplet/cell ratio, laser cytometry, cells loaded with oleic acid
Method in brief: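 Cells seeded at 5,000 per well were treated with compounds over a concentration series and loaded with oleic acid (400 uM, as added). Lipid droplet fluorescence (488 nm excitation, 500-530 nm channel) was read by laser-scanning cytometry and normalized to 20 uM Triacsin C.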

[18] = target: DNA repair nuclease/redox regulator APEX1 (Homo sapiens) (UniProt P27695); test: qHTS Validation Assay for Inhibitors of the Human Apurinic/apyrimidinic Endonuclease 1 (APE1) (AID 1705;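 also: TAMRA fluorescence gain over two minutes as APE1 cuts a quenched THF abasic duplex; % is scaled to controls: 0 for no effect and ±100 for the full control effect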)
DNA repair nuclease/redox regulator APEX1 (Homo sapiens), sequence (P27695 whole entry, looked up): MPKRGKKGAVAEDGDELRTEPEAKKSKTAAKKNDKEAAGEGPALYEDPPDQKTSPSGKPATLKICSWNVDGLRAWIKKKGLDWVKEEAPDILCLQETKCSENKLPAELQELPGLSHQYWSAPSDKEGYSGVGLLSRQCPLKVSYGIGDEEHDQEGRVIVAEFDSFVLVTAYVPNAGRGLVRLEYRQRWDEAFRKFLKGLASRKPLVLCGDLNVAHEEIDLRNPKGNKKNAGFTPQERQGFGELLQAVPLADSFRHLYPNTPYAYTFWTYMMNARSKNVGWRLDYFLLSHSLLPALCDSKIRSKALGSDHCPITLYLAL
Method in brief: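 Human APE1 was preincubated with compound for 15 min at room temperature, then 50 nM (final) THF-abasic double-stranded DNA substrate bearing 5'-TAMRA and 3'-BHQ-2 was added. Incision-driven fluorescence rise (ex 525/em 598 nm) was read kinetically.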

[19] = Counterscreen for APE1 Inhibitors: Fluorescent Dye Displacement Validation Assay (AID 1707);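 also: plate controls were ThO with dsDNA and no compound for no effect and ThO without dsDNA for full effect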
Method in brief: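 Compounds are scored by their ability to displace Thiazole Orange (250 nM) from a 50 nM TAMRA-tagged duplex bearing a tetrahydrofuran abasic site. Buffer is 50 mM Tris-HCl pH7.5, 50mM NaCl, 2 mM MgCl2, 0.01% Tween-20.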

N#C/C(=C\c1ccc(O)c(O)c1)C(=O)Nc1ccccc1
inactive: activity change, negative = inhibition [1] 6.23% | Potency [2] > 46 µM | Potency [3] > 46 µM | Potency [5] | outcome [6] | Potency [7] | Potency [8] | Potency [9] | Potency [10] | Potency [11] | outcome [12] | Potency [14] | outcome [15] | outcome [16] | activity change, negative = inhibition ([17]; at 57.5 µM (top of the series)) -21.4% | Potency [18] | Potency [19]
active: Potency [4] 12.6 µM | Potency [13] 25.1 µM
-56.6%: max response ([17]; measured here: cell count channel max response)
-66.1%: max response ([17]; measured here: lipid channel max response)
